Among all 39,000 compounds or so, about 1,500 (3.8%) were called active. The sample as a whole holds a higher share of actives than the screen did.

This test has as its system HSkMC (human skeletal muscle cells). Briefly: cytotoxicity call (relative viability < 0.9). The conditions noted are these: 10 µM.
Turning to `CCCNC(=O)N1C[C@@H](O)COC[C@@H]2O[C@@H](CC(=O)N3CCOCC3)CC[C@H]21`, the cytotoxicity call was “inactive”.

With `C[C@H](CO)N1C[C@H](C)[C@H](CN(C)Cc2ccc(C(F)(F)F)cc2)Oc2ccc(NS(=O)(=O)c3ccc(Cl)cc3)cc2C1=O`, the cytotoxicity call was “active”.

Regarding `C[C@@H]1CN([C@H](C)CO)S(=O)(=O)c2ccc(C#CC3CC3)cc2O[C@H]1CN(C)Cc1ccc(F)cc1`, the cytotoxicity call was “active”.

In the case of `C[C@H]1CN([C@@H](C)CO)C(=O)Cc2cc(NS(=O)(=O)c3ccc(Cl)cc3)ccc2O[C@H]1CN(C)Cc1ccc(-c2ccccc2)cc1`, the cytotoxicity call was “active”.

On to `C[C@@H]1CN([C@H](C)CO)C(=O)c2cccc(NC(=O)Nc3ccc(F)cc3)c2O[C@H]1CN(C)Cc1ccc(Cl)c(Cl)c1`, for which the cytotoxicity call was “active”.

Regarding `Cc1ccccc1S(=O)(=O)N1C[C@H](O)COC[C@@H]2O[C@@H](CC(=O)NCc3ccccc3Cl)CC[C@H]21`, the cytotoxicity call is “inactive”.

In the case of `CC(C)CC#Cc1ccc2c(c1)O[C@@H](CN(C)C(=O)Cc1ccccn1)[C@@H](C)CN([C@H](C)CO)S2(=O)=O`, the cytotoxicity call was “inactive”.

Take `CC(C)(C)S(=O)N1Cc2cc(C(=O)NCc3ccc4c(c3)OCO4)nc(-c3cccc(-c4cccc(F)c4)c3)c2[C@H]1CCO` (stereo not given in full): the cytotoxicity call was “inactive”.

`CO[C@@H]1CN(C)C(=O)c2ccc(NC(=O)C3CC3)cc2OC[C@@H](C)N(C(=O)Cc2ccccn2)C[C@@H]1C`: the cytotoxicity call is “inactive”.

With `Cc1ccc(S(=O)(=O)N(C)C[C@@H]2OCCCC[C@H](C)Oc3ccc(NS(=O)(=O)c4ccc(Cl)cc4)cc3C(=O)N([C@@H](C)CO)C[C@H]2C)cc1`, the cytotoxicity call was “inactive”.

As for `C[C@@H]1CN([C@H](C)CO)C(=O)Cc2cc(NC(=O)Nc3ccc(C(F)(F)F)cc3)ccc2O[C@H]1CN(C)Cc1ccc(Cl)c(Cl)c1`, the cytotoxicity call was “active”.

In the case of `C[C@@H]1CN([C@@H](C)CO)C(=O)c2cc(NC(=O)Nc3cccc4ccccc34)ccc2O[C@@H](C)CCCCO[C@H]1CN(C)C`, the cytotoxicity call was “inactive”.

As for `C=CC[C@@H](CC(=O)N[C@H](CO)Cc1ccccc1)C(=O)N[C@@H](COC(=O)[C@@H](CC=C)NC(=O)OCC1c2ccccc2-c2ccccc21)Cc1c[nH]c2ccccc12`, the cytotoxicity call was “active”.

With `Nc1ccc(S(N)(=O)=O)cc1`, the cytotoxicity call is “inactive”.

For the compound `C[C@@H]1CN([C@@H](C)CO)C(=O)c2cc(NC(=O)NC3CCCCC3)ccc2O[C@@H](C)CCCCO[C@H]1CN(C)C(=O)c1ccncc1`, the cytotoxicity call is “inactive”.

`C[C@H]1CN([C@@H](C)CO)C(=O)c2cc(-c3cccnc3)cnc2O[C@@H]1CN(C)Cc1ccc(-c2ccccc2)cc1`: the cytotoxicity call is “inactive”.

In the case of `C[C@H]1CN([C@@H](C)CO)C(=O)c2cc(NC(=O)Nc3ccc4c(c3)OCO4)ccc2O[C@H]1CN(C)C(=O)Nc1cccc2ccccc12`, the cytotoxicity call was “inactive”.

Consider `C[C@]12CC[C@@H]3[C@]4(C=C[C@@]5(C=C4C(=O)C4CCCCC4)C[C@@H](O)CC[C@]35C)[C@@H]1CC[C@@]2(O)CN1CCC(n2c(=O)[nH]c3ccccc32)CC1`, for which the cytotoxicity call is “inactive”.

In the case of `CCNC(=O)C[C@@H]1C=C[C@@H](NC(=O)C2CC2)[C@@H](CO)O1`, the cytotoxicity call was “inactive”.

With `COc1ccc(CN(C)C[C@@H]2OCCCC[C@H](C)Oc3ccc(NC(=O)NC4CCCCC4)cc3C(=O)N([C@@H](C)CO)C[C@H]2C)cc1`, the cytotoxicity call is “inactive”.

Turning to `C[C@@H]1CN([C@@H](C)CO)C(=O)c2cc(NC(=O)Nc3ccc(F)cc3)ccc2O[C@@H]1CN(C)Cc1ccc(Oc2ccccc2)cc1`, the cytotoxicity call was “active”.

On to `Cc1noc(C)c1S(=O)(=O)Nc1ccc2c(c1)C(=O)N([C@@H](C)CO)C[C@H](C)[C@H](CN(C)S(=O)(=O)c1cn(C)cn1)O2`, for which the cytotoxicity call is “inactive”.

As to `Cc1cccc(S(=O)(=O)N2C[C@@H](O)COC[C@@H]3O[C@H](CC(=O)NCCCN4CCOCC4)CC[C@H]32)c1`, the cytotoxicity call is “inactive”.

For `COc1cccc(C#Cc2ccc([C@@H]3[C@H]4CN(S(=O)(=O)c5ccccc5C)CC(=O)N4[C@H]3CO)cc2)c1`, the cytotoxicity call was “inactive”.

`C=c1[nH]/c(=C\c2ccc(F)cc2)c(=O)o1`: the cytotoxicity call is “inactive”.

On to `Cn1cnc(S(=O)(=O)N2C[C@H](O)COC[C@@H]3O[C@H](CC(=O)NCc4ccc(F)cc4)CC[C@H]32)c1`, for which the cytotoxicity call is “inactive”.

Turning to `C[C@H]1CN([C@@H](C)CO)S(=O)(=O)c2ccc(C#CC3CCCC3)cc2O[C@H]1CN(C)C(=O)Cc1ccncc1`, the cytotoxicity call is “inactive”.

Consider `C[C@H](CO)N1C[C@H](C)[C@H](CN(C)S(=O)(=O)c2ccccc2)Oc2ccc(NC(=O)Cn3cnnn3)cc2CC1=O`, for which the cytotoxicity call was “inactive”.

As for `Cc1noc(C)c1CC(=O)N1CCCC[C@@H]1CCOc1cccc(CN(C)Cc2cccc3cccnc23)c1`, the cytotoxicity call is “inactive”.

Consider `C[C@@H]1CCCCO[C@@H](CN(C)Cc2ccc(Cl)c(Cl)c2)[C@H](C)CN([C@H](C)CO)C(=O)c2cc(NC(=O)Nc3ccc4c(c3)OCO4)ccc2O1`, for which the cytotoxicity call is “inactive”.

Turning to `Cc1ccc(S(=O)(=O)N(C)C[C@@H]2Oc3ccc(NS(=O)(=O)c4cn(C)cn4)cc3C(=O)N([C@H](C)CO)C[C@@H]2C)cc1`, the cytotoxicity call was “inactive”.

`COc1ccc(NC(=O)N(C)C[C@@H]2OCCCC[C@H](C)Oc3ccc(NC(=O)Nc4ccc(F)cc4)cc3C(=O)N([C@H](C)CO)C[C@@H]2C)cc1`: the cytotoxicity call is “inactive”.

As to `COc1ccc(S(=O)(=O)Nc2ccc3c(c2)C(=O)N([C@@H](C)CO)C[C@@H](C)[C@@H](CN(C)Cc2ccc(-c4ccccc4)cc2)O3)cc1`, the cytotoxicity call was “active”.

As to `C[C@@H]1CN([C@H](C)CO)C(=O)c2cccc(NC(=O)C3CC3)c2O[C@@H]1CN(C)Cc1ccc(-c2ccccc2)cc1`, the cytotoxicity call was “inactive”.

`C[C@H]1CN([C@@H](C)CO)C(=O)c2cc(NS(=O)(=O)c3ccc(F)cc3)ccc2O[C@H]1CN(C)Cc1ccncc1`: the cytotoxicity call is “inactive”.

Regarding `Cc1cccc(S(=O)(=O)N2C[C@H](O)COC[C@H]3O[C@H](CC(=O)NCc4ccncn4)CC[C@@H]32)c1`, the cytotoxicity call was “inactive”.

For the compound `O=C(C1=C[C@H](c2ccc(C(F)(F)F)cc2)C[C@H](OCc2ccc(CO)cc2)O1)N1CCN(Cc2ccc3c(c2)OCO3)CC1`, the cytotoxicity call was “inactive”.

As for `O=C(O)C1=CCCNC1`, the cytotoxicity call was “inactive”.

Take `CO[C@H]1CN(C)C(=O)c2ccc(NC(=O)Nc3ccc(Cl)cc3)cc2OC[C@@H](C)N(C(=O)Nc2c(C)noc2C)C[C@H]1C`: the cytotoxicity call is “inactive”.

Regarding `COc1cc(N2CCC(N(C)C)CC2)ccc1Nc1ncc(Cl)c(Nc2ccccc2P(C)(C)=O)n1`, the cytotoxicity call was “active”.

`Cc1ccc(S(=O)(=O)N(C)C[C@H]2Oc3ccc(NC(=O)Nc4ccc(C(F)(F)F)cc4)cc3C(=O)N([C@@H](C)CO)C[C@@H]2C)cc1`: the cytotoxicity call is “inactive”.

For the compound `O=C(C[C@@H]1C[C@H]2c3cc(NC(=O)NC4CCCC4)ccc3O[C@H]2[C@H](CO)O1)NCc1ccc2c(c1)OCO2`, the cytotoxicity call was “inactive”.

As for `C[C@@H]1CC=CC[C@@H](c2cccc(Cl)c2)NC(=O)[C@@H](Cc2ccccc2)N(C)C(=O)c2ccccc2O1`, the cytotoxicity call was “inactive”.

Regarding `COc1ccc(S(=O)(=O)N(C)C[C@H]2OCCCC[C@@H](C)Oc3ccc(NC(=O)Nc4ccc5c(c4)OCO5)cc3C(=O)N([C@@H](C)CO)C[C@@H]2C)cc1`, the cytotoxicity call was “inactive”.

As to `COc1ccc(NC(=O)Nc2ccc3c(c2)C(=O)N([C@H](C)CO)C[C@@H](C)[C@@H](CN(C)Cc2ccc(Cl)c(Cl)c2)OCCCC[C@H](C)O3)cc1`, the cytotoxicity call is “inactive”.

For the compound `Cc1ccc(-c2csc(-c3ccc(C(F)(F)F)cc3)n2)cc1`, the cytotoxicity call was “inactive”.

As for `C[C@H](CO)N1C[C@H](C)[C@@H](CN(C)Cc2ccncc2)Oc2ccc(NC(=O)Nc3ccc(C(F)(F)F)cc3)cc2CC1=O`, the cytotoxicity call was “active”.

In the case of `N#Cc1ccc(-c2cccs2)nc1`, the cytotoxicity call was “inactive”.

For `C[C@@H]1CCCCO[C@H](CN(C)C(=O)Nc2cccc3ccccc23)[C@@H](C)CN([C@H](C)CO)C(=O)c2cc(NS(=O)(=O)c3ccc(Cl)cc3)ccc2O1`, the cytotoxicity call is “active”.

As to `CN(C)C(=O)c1ccc(-c2cccc(-c3nc(C(=O)NC4CCCC4)cc4c3[C@H](CCO)N([S@@](=O)C(C)(C)C)C4)c2)cc1`, the cytotoxicity call is “inactive”.

`COc1cccc(-c2cn(CC[C@H]3CC[C@H](NC(=O)CN(C)C)[C@H](CO)O3)nn2)c1`: the cytotoxicity call is “inactive”.

On to `C[C@H]1CCCCO[C@@H](CN(C)CC2CCCCC2)[C@@H](C)CN([C@@H](C)CO)C(=O)c2cc(NC(=O)Nc3ccc4c(c3)OCO4)ccc2O1`, for which the cytotoxicity call is “active”.

Take `C(=N\c1nnc2nc[nH]n12)/c1ccco1`: the cytotoxicity call was “inactive”.

For `C[C@@H]1CN([C@H](C)CO)C(=O)c2cc(NC(=O)Cc3ccccc3)ccc2O[C@@H](C)CCCCO[C@H]1CN(C)C(=O)Nc1cccc2ccccc12`, the cytotoxicity call was “inactive”.

As for `C[C@@H]1CN([C@@H](C)CO)C(=O)c2cc(NC(=O)Cc3ccccc3)ccc2O[C@@H](C)CCCCO[C@@H]1CN(C)C(=O)c1ccccc1`, the cytotoxicity call is “inactive”.

Turning to `C[C@@H]1CN([C@@H](C)CO)C(=O)c2cc(NC(=O)Cn3cnnn3)ccc2O[C@@H]1CN(C)Cc1ccccc1`, the cytotoxicity call is “inactive”.

Regarding `NC1CCN(Cc2ccccc2)CC1`, the cytotoxicity call was “inactive”.

As to `C[C@@H]1CCCCO[C@H](CN(C)C(=O)Cc2ccccc2)[C@H](C)CN([C@H](C)CO)C(=O)c2cc(NS(=O)(=O)c3ccc(Cl)cc3)ccc2O1`, the cytotoxicity call was “inactive”.

With `C[C@@H]1CCCCO[C@H](CN(C)C(=O)Cc2ccccc2)[C@@H](C)CN([C@H](C)CO)C(=O)c2cc(NC(=O)Nc3ccc(C(F)(F)F)cc3)ccc2O1`, the cytotoxicity call was “inactive”.

With `C=C(NC(=O)C(=C)NC(=O)c1csc(C2=N[C@H]3c4csc(n4)[C@H]4NC(=O)c5csc(n5)[C@H](C(C)(O)[C@@H](C)O)NC(=O)[C@H]5CSC(=N5)C(=CC)NC(=O)[C@H]([C@@H](C)O)NC(=O)c5csc(n5)[C@]3(CC2)NC(=O)[C@H](C)NC(=O)C(=C)NC(=O)[C@H](C)NC(=O)[C@H]([C@H](C)CC)N[C@@H]2C=Cc3c([C@H](C)O)cc(nc3[C@H]2O)C(=O)O[C@@H]4C)n1)C(N)=O` (stereo not given in full), the cytotoxicity call was “active”.

For `COc1ccc([Si](C)(C)[C@@H]2[C@@H](CCO)O[C@]3(C(=O)N(Cc4ccccc4)c4ccc(N(C=O)c5ccccc5)cc43)[C@H]2C)cc1`, the cytotoxicity call was “inactive”.

In the case of `C[C@@H]1CN([C@@H](C)CO)C(=O)c2cc(NC(=O)Nc3cccc4ccccc34)ccc2O[C@@H](C)CCCCO[C@@H]1CN(C)Cc1ccc2c(c1)OCO2`, the cytotoxicity call is “inactive”.

Regarding `CC(CCC(=O)O)C1CCC2C3C(O)CC4CC(O)CCC4(C)C3CCC12C` (stereo not given), the cytotoxicity call was “inactive”.

Turning to `C[C@@H]1CN([C@@H](C)CO)C(=O)Cc2cc(NC(=O)Nc3ccc(C(F)(F)F)cc3)ccc2O[C@@H]1CN(C)Cc1ccncc1`, the cytotoxicity call is “inactive”.

In the case of `C[C@H]1CN([C@@H](C)CO)C(=O)c2cc(NC(=O)Cc3ccccc3)ccc2O[C@H]1CN(C)Cc1ccc(C(F)(F)F)cc1`, the cytotoxicity call was “inactive”.
